About 83,000 compounds went through this panel and 20% of them were active in at least one assay; those are over-represented in the sample as a whole.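 Testing used 96-well plates and a 48-hour single-concentration exposure. Example: -40 means 40% of the starting cells died.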 Values without a mark were called inactive. Active and inactive are the calls of the source. Rule for the calls: active = growth percent below 10; inactive = the rest.
Tests used:
Test in all cases: NCI-60 one-dose screen, 48 h (100 = growth as untreated, 0 = no growth, -100 = all killed)
Details in all cases: 10 µM unless noted
NCI-H23 lung = tested on: NCI-H23 lung
NCI-H226 lung = tested on: NCI-H226 lung
NCI-H322M lung = tested on: NCI-H322M lung
HOP-62 NSCLC = tested on: HOP-62 NSCLC
NCI-H460 lung = tested on: NCI-H460 lung
NCI-H522 lung = tested on: NCI-H522 lung
A549/ATCC NSCLC = tested on: A549/ATCC NSCLC
786-0 renal = tested on: 786-0 renal
COLO 205 colon = tested on: COLO 205 colon
DU-145 prostate = tested on: DU-145 prostate
K-562 leukemia = tested on: K-562 leukemia
MALME-3M melanoma = tested on: MALME-3M melanoma
MDA-MB-231 breast = tested on: MDA-MB-231 breast
RXF 393 renal = tested on: RXF 393 renal
SF-268 CNS = tested on: SF-268 CNS
SF-295 CNS = tested on: SF-295 CNS
SF-539 CNS = tested on: SF-539 CNS
UACC-257 melanoma = tested on: UACC-257 melanoma
M14 melanoma = tested on: M14 melanoma

With `CCn1c(Cc2ccccc2Nc2c(Cl)cccc2Cl)nnc1SCC(=O)Nc1cccc(OC)c1` the growth (NCI-H23 lung) was 85%, the growth (NCI-H226 lung) was 83.3% and the growth (NCI-H322M lung) was 79.4%. It also gave a growth (HOP-62 NSCLC) of 94.2%, a growth (NCI-H460 lung) of 84.8% and a growth (NCI-H522 lung) of 42.6%. The growth (A549/ATCC NSCLC) was 66.1%, the growth (786-0 renal) was 89.8% and the growth (COLO 205 colon) was 96.4%. The growth (DU-145 prostate) was 94%, the growth (K-562 leukemia) was 62.6% and the growth (MALME-3M melanoma) was 94.3%. It also gave a growth (MDA-MB-231 breast) of 61.6%, a growth (RXF 393 renal) of 90% and a growth (SF-268 CNS) of 82.1%. The growth (SF-295 CNS) was 81.9%, the growth (SF-539 CNS) was 105% and the growth (UACC-257 melanoma) was 97.6%. For the same compound, the growth (M14 melanoma) was 76.4%.
`Clc1nnc2c3ccccc3ccn12` showed a growth (NCI-H23 lung) of 113%, a growth (NCI-H226 lung) of 77.8% and a growth (NCI-H322M lung) of 119%. For the same compound, the growth (HOP-62 NSCLC) was 98.5%, the growth (NCI-H460 lung) was 105% and the growth (NCI-H522 lung) was 103%. It also gave a growth (A549/ATCC NSCLC) of 102%, a growth (786-0 renal) of 99.3% and a growth (COLO 205 colon) of 103%. The growth (DU-145 prostate) was 105%, the growth (K-562 leukemia) was 102% and the growth (MALME-3M melanoma) was 135%. The growth (MDA-MB-231 breast) was 118%, the growth (RXF 393 renal) was 97.6% and the growth (SF-268 CNS) was 97.6%. It also gave a growth (SF-295 CNS) of 104%, a growth (SF-539 CNS) of 109% and a growth (UACC-257 melanoma) of 105%. It also gave a growth (M14 melanoma) of 106%.
`Fc1cc(-c2cnc3nonc3n2)c(Cl)cc1Cl` showed a growth (NCI-H23 lung) of 94.2%, a growth (NCI-H226 lung) of 111% and a growth (NCI-H322M lung) of 94.1%. The growth (HOP-62 NSCLC) was 98.3%, the growth (NCI-H460 lung) was 106% and the growth (NCI-H522 lung) was -72.3% (active). The growth (A549/ATCC NSCLC) was 102%, the growth (786-0 renal) was 79.3% and the growth (COLO 205 colon) was 60.2%. For the same compound, the growth (DU-145 prostate) was 85.3%, the growth (K-562 leukemia) was 28.9% and the growth (MALME-3M melanoma) was 41.1%. It also gave a growth (MDA-MB-231 breast) of 83.4%, a growth (RXF 393 renal) of 93% and a growth (SF-268 CNS) of 90.9%. The growth (SF-295 CNS) was 99.4%, the growth (SF-539 CNS) was 110% and the growth (UACC-257 melanoma) was 96%. It also gave a growth (M14 melanoma) of 76.8%.
Compound `CC(C)(C)OC[C@@H]1N=C(c2ccc(Br)cc2)Nc2nc3ccccn3c2C1=O` has a growth (NCI-H23 lung) of 71.5%, a growth (NCI-H226 lung) of 78.1% and a growth (NCI-H322M lung) of 84.8%. The growth (HOP-62 NSCLC) was 54.5%, the growth (NCI-H460 lung) was 41.3% and the growth (NCI-H522 lung) was 33.4%. It also gave a growth (A549/ATCC NSCLC) of 51.6%, a growth (786-0 renal) of 94.2% and a growth (COLO 205 colon) of 62.7%. The growth (DU-145 prostate) was 82.7%, the growth (K-562 leukemia) was 25.3% and the growth (MALME-3M melanoma) was 51.5%. For the same compound, the growth (MDA-MB-231 breast) was 61.5%, the growth (RXF 393 renal) was 61.6% and the growth (SF-268 CNS) was 74.3%. For the same compound, the growth (SF-295 CNS) was 30.9%, the growth (SF-539 CNS) was 75.7% and the growth (UACC-257 melanoma) was 62.3%. For the same compound, the growth (M14 melanoma) was 46.4%.
Work on `CCN(CC)CCNC(=O)C(F)(F)C(F)(F)C(F)(F)F` yielded a growth (NCI-H23 lung) of 114%, a growth (NCI-H226 lung) of 93.7% and a growth (NCI-H322M lung) of 114%. For the same compound, the growth (HOP-62 NSCLC) was 95.6%, the growth (NCI-H460 lung) was 111% and the growth (NCI-H522 lung) was 110%. For the same compound, the growth (A549/ATCC NSCLC) was 104%, the growth (786-0 renal) was 87.2% and the growth (COLO 205 colon) was 102%. For the same compound, the growth (DU-145 prostate) was 115%, the growth (K-562 leukemia) was 109% and the growth (MALME-3M melanoma) was 124%. For the same compound, the growth (MDA-MB-231 breast) was 104%, the growth (RXF 393 renal) was 98% and the growth (SF-268 CNS) was 103%. The growth (SF-295 CNS) was 101%, the growth (SF-539 CNS) was 90.7% and the growth (UACC-257 melanoma) was 111%. For the same compound, the growth (M14 melanoma) was 97.7%.
`O=C1/C(=C/c2cc(F)cc(F)c2)Cc2cc(F)cc(F)c21` gave a growth (NCI-H23 lung) of 101%, a growth (NCI-H226 lung) of 91.4% and a growth (NCI-H322M lung) of 75.9%. For the same compound, the growth (HOP-62 NSCLC) was 95.1%, the growth (NCI-H460 lung) was 103% and the growth (NCI-H522 lung) was 83.3%. For the same compound, the growth (A549/ATCC NSCLC) was 102%, the growth (786-0 renal) was 99.8% and the growth (COLO 205 colon) was 107%. The growth (DU-145 prostate) was 104%, the growth (K-562 leukemia) was 83.8% and the growth (MALME-3M melanoma) was 86%. It also gave a growth (MDA-MB-231 breast) of 95.1%, a growth (RXF 393 renal) of 93.1% and a growth (SF-268 CNS) of 91.4%. For the same compound, the growth (SF-295 CNS) was 95%, the growth (SF-539 CNS) was 89.8% and the growth (UACC-257 melanoma) was 113%. The growth (M14 melanoma) was 82.6%.
In the case of `COCc1nc(NS(=O)(=O)c2ccc(N)cc2)nc(C)c1Br`, the growth (NCI-H23 lung) is reported as 97.1%, the growth (NCI-H226 lung) is reported as 98.2% and the growth (NCI-H322M lung) is reported as 99%. For the same compound, the growth (HOP-62 NSCLC) was 91%, the growth (NCI-H460 lung) was 106% and the growth (NCI-H522 lung) was 76.7%. For the same compound, the growth (A549/ATCC NSCLC) was 94%, the growth (786-0 renal) was 100% and the growth (COLO 205 colon) was 108%. It also gave a growth (DU-145 prostate) of 116%, a growth (K-562 leukemia) of 98% and a growth (MALME-3M melanoma) of 94.6%. For the same compound, the growth (MDA-MB-231 breast) was 106%, the growth (RXF 393 renal) was 101% and the growth (SF-268 CNS) was 109%. The growth (SF-295 CNS) was 93.6%, the growth (SF-539 CNS) was 100% and the growth (UACC-257 melanoma) was 104%. The growth (M14 melanoma) was 101%.
`Nc1ncnc2c1N=C(c1ccc3c(c1)OCO3)CC(c1ccc(Cl)cc1)N2` (configuration not stated) was tested, and the growth (NCI-H23 lung) was 81.8%, the growth (NCI-H226 lung) was 73.3% and the growth (NCI-H322M lung) was 71.2%. The growth (HOP-62 NSCLC) was 44.1%, the growth (NCI-H460 lung) was 83.3% and the growth (NCI-H522 lung) was 84.3%. It also gave a growth (A549/ATCC NSCLC) of 79.6%, a growth (786-0 renal) of 74.3% and a growth (COLO 205 colon) of 68.1%. For the same compound, the growth (DU-145 prostate) was 92%, the growth (K-562 leukemia) was 83.8% and the growth (MALME-3M melanoma) was 77.2%. The growth (MDA-MB-231 breast) was 72.3%, the growth (RXF 393 renal) was 55.1% and the growth (SF-268 CNS) was 77.3%. For the same compound, the growth (SF-295 CNS) was 93.4%, the growth (SF-539 CNS) was 80.2% and the growth (UACC-257 melanoma) was 96.2%. The growth (M14 melanoma) was 96%.

From PubChem BioAssay (NCI)
